Test results published in PubChem BioAssay (NCI).
The panel holds about 79,000 compounds, 15% with a hit somewhere; the sample as a whole holds those more often. Active and inactive are the calls of the source. No stated cut-off is given here; in the data, active means growth inhibition above about 70%; inactive means the rest.

Columns and labels:
[1] = NCI Yeast Anticancer Drug Screen. Data for the rad52 strain (AID 147);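 further: 0% = growth of vehicle-treated control cultures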; conditions: S. cerevisiae rad52 mutant growth inhibition, stronger effect = higher value
Summary of the method: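 Compounds are applied to a genetically defined yeast strain lacking normal DNA damage repair, and inhibition of growth is expressed relative to cultures given vehicle only.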

[2] = NCI Yeast Anticancer Drug Screen. Data for the wt1 strain (AID 149);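 further: 0% = growth of vehicle-treated wt1 cultures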; conditions: S. cerevisiae wt1 strain (SPY 50644) growth inhibition, stronger effect = higher value
Summary of the method: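 Each compound is tested on wt1 yeast and the loss of growth versus vehicle gives the inhibition value.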

[3] = NCI Yeast Anticancer Drug Screen. Data for the rad50EPP+ strain (AID 151);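 further: 0% = growth of vehicle-treated control cultures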; conditions: S. cerevisiae rad50 mutant strain, stronger effect = higher value
Summary of the method: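 Compounds were applied to the rad50EPP+ yeast strain, which bears a defined DNA repair alteration, and growth inhibition was determined relative to vehicle-treated cultures.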

[4] = NCI Yeast Anticancer Drug Screen. Data for the rad50 strain (AID 155);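 further: 0% = growth of vehicle-only cultures of the same strain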; conditions: S. cerevisiae rad50 strain growth inhibition, stronger effect = higher value
Summary of the method: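 Vehicle-treated cultures provide the reference for the growth inhibition reported for compound-exposed, repair-deficient yeast.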

[5] = NCI Yeast Anticancer Drug Screen. Data for the mec2-1 strain (AID 157); conditions: S. cerevisiae mec2-1 strain, stronger effect = higher value
Summary of the method: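 Strain: mec2-1 (DNA repair/cell cycle alteration). Compound exposure, then growth measured; inhibition expressed relative to vehicle.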

[6] = NCI Yeast Anticancer Drug Screen. Data for the rad14 strain (AID 159);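 further: 0% = growth of vehicle-treated control cultures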; conditions: S. cerevisiae rad14 strain growth inhibition, stronger effect = higher value
Summary of the method: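 Inhibition of growth is reported for a repair-deficient yeast mutant following compound treatment, calculated relative to cultures that received vehicle.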

[7] = NCI Yeast Anticancer Drug Screen. Data for the sgs1 mgt1 strain (AID 161);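 further: 0% = growth of cultures given vehicle only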; conditions: S. cerevisiae sgs1 mgt1 strain, stronger effect = higher value
Summary of the method: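 Read-out: growth inhibition vs vehicle controls. Cells: mutant yeast strain deficient in DNA damage repair.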

[8] = NCI Yeast Anticancer Drug Screen. Data for the CLN2oe strain (AID 163);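 further: 0% = growth of vehicle-only control cultures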; conditions: S. cerevisiae CLN2oe strain, stronger effect = higher value
Summary of the method: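 Growth of a genetically modified yeast strain is measured after compound exposure and compared with cultures given vehicle alone.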

[9] = NCI Yeast Anticancer Drug Screen. Data for the cln2 rad14 strain (AID 165);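 further: 0% = growth equal to vehicle treated cultures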; conditions: S. cerevisiae cln2 rad14 strain, stronger effect = higher value
Summary of the method: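 Compounds are applied to the cln2 rad14 yeast strain, and growth is then compared with that of vehicle-treated cultures to give inhibition.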

[10] = NCI Yeast Anticancer Drug Screen. Data for the bub3 strain (AID 167); conditions: S. cerevisiae bub3 mutant strain, stronger effect = higher value
Summary of the method: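 Mutant yeast screening strain plus compound; vehicle-treated cultures serve as the 0% inhibition reference.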

[11] = NCI Yeast Anticancer Drug Screen. Data for the wt2 strain (AID 169); conditions: S. cerevisiae wt2 strain growth inhibition, stronger effect = higher value
Summary of the method: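 This strain belongs to a panel of yeast strains with defined genetic alterations in DNA damage repair or cell cycle control. Compounds are applied, and growth inhibition is measured against vehicle-treated cultures.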

[12] = NCI Yeast Anticancer Drug Screen. Data for the mlh1 strain (AID 171);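 further: 0% = growth of vehicle-treated control cultures of the same strain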; conditions: S. cerevisiae mlh1 strain growth inhibition, stronger effect = higher value
Summary of the method: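 Growth of the mutant yeast strain after compound exposure, expressed as inhibition relative to vehicle-only controls.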

[13] = NCI Yeast Anticancer Drug Screen. Data for the sgs1 strain (AID 173);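 further: 0% = growth of vehicle-only control cultures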; conditions: S. cerevisiae sgs1 mutant, stronger effect = higher value
Summary of the method: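 Growth of a yeast strain bearing a defined genetic alteration is measured after compound treatment. Inhibition is expressed relative to vehicle-only controls.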

[14] = NCI Yeast Anticancer Drug Screen. Data for the rad18 strain (AID 177); conditions: S. cerevisiae rad18 mutant growth inhibition, stronger effect = higher value
Summary of the method: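 Growth of the mutant yeast strain after compound exposure, normalised to vehicle-only cultures.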

[15] = NCI Yeast Anticancer Drug Screen. Data for the mlh1 rad18 strain (AID 175); conditions: S. cerevisiae mlh1 rad18 strain growth inhibition, stronger effect = higher value
Summary of the method: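 Read-out is yeast growth inhibition, calculated against vehicle-only controls. The compound was applied to a strain engineered with DNA damage repair alterations.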

[16] = at 5.0 µM (retest, dose inferred, filed as 0.5)
[17] = at 50.0 µM (retest, dose inferred, filed as 5.0)

Measured: growth inhibition

CCc1ccc2c(c1)N(CC(C)CN(C)C)c1ccccc1S2 (stereo not drawn)
active: [3]; at 100.0 µM 87% | [4]; at 100.0 µM 82% | [6]; at 100.0 µM 96% | [10]; at 50.0 µM 74% | [10]; at 100.0 µM 74% | [11]; at 100.0 µM 78% | [13]; at 100.0 µM 93% | [14]; at 100.0 µM 85%
inactive: [1]; at 1.2 µM -5% | [1]; at 3.7 µM -8% | [1]; at 11.0 µM -9% | [1]; at 33.0 µM -1% | [1]; at 100.0 µM 69% | [2]; at 1.2 µM -2% | [2]; at 3.7 µM -4% | [2]; at 11.0 µM -6% | [2]; at 33.0 µM -5% | [2]; at 100.0 µM 32% | [3]; at 1.2 µM -12% | [3]; at 3.7 µM -15% | [3]; at 11.0 µM -23% | [3]; at 33.0 µM -31% | [4]; at 1.2 µM -4% | [4]; at 3.7 µM -9% | [4]; [16] 2% | [4]; at 11.0 µM -1% | [4]; at 33.0 µM 4% | [4]; [17] 37% | [4]; at 50.0 µM 52.1% | [5]; at 1.2 µM -6% | [5]; at 3.7 µM -8% | [5]; [16] -7% | [5]; at 11.0 µM -12% | [5]; at 33.0 µM -4% | [5]; [17] -27% | [5]; at 50.0 µM -12.1% | [5]; at 100.0 µM 58% | [6]; at 1.2 µM -2% | [6]; at 3.7 µM -4% | [6]; at 11.0 µM -1% | [6]; at 33.0 µM 23% | [7]; [16] -12% | [7]; [17] 23% | [7]; at 50.0 µM 24.3% | [8]; at 1.2 µM -9% | [8]; at 3.7 µM -4% | [8]; at 11.0 µM -10% | [8]; at 33.0 µM 3% | [8]; at 100.0 µM 58% | [9]; [16] -24% | [9]; [17] 21% | [9]; at 50.0 µM 65% | [10]; at 1.2 µM -3% | [10]; at 3.7 µM 3% | [10]; [16] 2% | [10]; at 11.0 µM 18% | [10]; at 33.0 µM 48% | [10]; [17] 32% | [11]; at 1.2 µM -4% | [11]; at 3.7 µM -4% | [11]; at 11.0 µM -6% | [11]; at 33.0 µM 3% | [12]; at 1.2 µM -2% | [12]; at 3.7 µM -3% | [12]; at 11.0 µM -5% | [12]; at 33.0 µM -23% | [12]; at 100.0 µM 62% | [13]; at 1.2 µM -4% | [13]; at 3.7 µM -5% | [13]; at 11.0 µM -4% | [13]; at 33.0 µM 16% | [14]; at 1.2 µM -12% | [14]; at 3.7 µM -10% | [14]; at 11.0 µM -8% | [14]; at 33.0 µM 2%

CC(C)(C)[Si](C)(C)OCC1CCC(n2cnc3c(NC(=O)c4ccccc4)ncnc32)O1 (stereo not drawn)
inactive: [1]; at 1.2 µM -2% | [1]; at 3.7 µM -3% | [1]; at 11.0 µM -2% | [1]; at 33.0 µM -1% | [1]; at 100.0 µM -2% | [2]; at 1.2 µM 0% | [2]; at 3.7 µM 0% | [2]; at 11.0 µM 0% | [2]; at 33.0 µM 4% | [2]; at 100.0 µM -2% | [3]; at 1.2 µM -3% | [3]; at 3.7 µM -2% | [3]; at 11.0 µM 1% | [3]; at 33.0 µM 5% | [3]; at 100.0 µM 5% | [4]; at 1.2 µM 1% | [4]; at 3.7 µM -49% | [4]; [16] 0% | [4]; at 11.0 µM -28% | [4]; at 33.0 µM 2% | [4]; [17] 31% | [4]; at 100.0 µM 1% | [5]; at 1.2 µM -3% | [5]; at 3.7 µM 0% | [5]; [16] -2% | [5]; at 11.0 µM -1% | [5]; at 33.0 µM 0% | [5]; [17] 49% | [5]; at 100.0 µM 0% | [6]; at 1.2 µM -1% | [6]; at 3.7 µM -2% | [6]; at 11.0 µM 3% | [6]; at 33.0 µM 3% | [6]; at 100.0 µM 2% | [7]; [16] -1% | [7]; [17] 6% | [7]; at 50.0 µM 27.2% | [8]; at 1.2 µM -2% | [8]; at 3.7 µM 0% | [8]; at 11.0 µM 5% | [8]; at 33.0 µM -1% | [8]; at 100.0 µM -4% | [9]; [16] -4% | [9]; [17] 30% | [9]; at 50.0 µM 42.2% | [10]; at 1.2 µM 2% | [10]; at 3.7 µM 0% | [10]; [16] -2% | [10]; at 11.0 µM 1% | [10]; at 33.0 µM -2% | [10]; [17] 30% | [10]; at 50.0 µM 23.1% | [10]; at 100.0 µM -4% | [11]; at 1.2 µM -1% | [11]; at 3.7 µM 7% | [11]; at 11.0 µM -2% | [11]; at 33.0 µM 5% | [11]; at 100.0 µM -1% | [12]; at 1.2 µM 0% | [12]; at 3.7 µM -3% | [12]; at 11.0 µM -1% | [12]; at 33.0 µM -1% | [12]; at 100.0 µM -1% | [13]; at 1.2 µM -2% | [13]; at 3.7 µM -2% | [13]; at 11.0 µM 0% | [13]; at 33.0 µM 1% | [13]; at 100.0 µM 0% | [15]; [16] -5% | [15]; [17] 47% | [14]; at 1.2 µM -3% | [14]; at 3.7 µM 2% | [14]; at 11.0 µM -1% | [14]; at 33.0 µM 1% | [14]; at 100.0 µM -1%
active: [4]; at 50.0 µM 87.5% | [5]; at 50.0 µM 90% | [15]; at 50.0 µM 80.9%
